These results are taken from PubChem BioAssay (EPA / NIEHS).

SMILES strings stand for the structures. Records with an inconclusive call do not appear. The source made the active and inactive calls. How the source made its calls: active means hit-call score of the fitted dose curve at least 0.9, where 1 is the maximum; inconclusive means response in the unintended direction; inactive means score below 0.9.

human RAR-related Orphan Receptor gamma (RORg), RORC (gene 6097), sequence (P51449 whole entry, looked up, the tested form may be a part): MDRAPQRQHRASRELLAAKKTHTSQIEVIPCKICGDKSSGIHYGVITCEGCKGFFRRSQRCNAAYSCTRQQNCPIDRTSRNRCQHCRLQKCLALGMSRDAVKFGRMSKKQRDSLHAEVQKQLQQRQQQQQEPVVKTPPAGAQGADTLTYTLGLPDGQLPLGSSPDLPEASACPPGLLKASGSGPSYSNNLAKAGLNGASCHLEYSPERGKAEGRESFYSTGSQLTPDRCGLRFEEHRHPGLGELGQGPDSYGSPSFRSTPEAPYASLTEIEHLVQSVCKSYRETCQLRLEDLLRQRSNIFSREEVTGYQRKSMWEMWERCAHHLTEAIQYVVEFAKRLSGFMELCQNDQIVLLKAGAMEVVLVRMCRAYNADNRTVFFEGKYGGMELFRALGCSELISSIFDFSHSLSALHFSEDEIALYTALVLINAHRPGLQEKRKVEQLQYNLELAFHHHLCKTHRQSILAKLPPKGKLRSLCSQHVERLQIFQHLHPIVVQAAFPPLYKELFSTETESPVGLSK
human Retinoid X Receptor beta (RXRb), RXRB (gene 6257), sequence (P28702 whole entry, looked up, the tested form may be a part): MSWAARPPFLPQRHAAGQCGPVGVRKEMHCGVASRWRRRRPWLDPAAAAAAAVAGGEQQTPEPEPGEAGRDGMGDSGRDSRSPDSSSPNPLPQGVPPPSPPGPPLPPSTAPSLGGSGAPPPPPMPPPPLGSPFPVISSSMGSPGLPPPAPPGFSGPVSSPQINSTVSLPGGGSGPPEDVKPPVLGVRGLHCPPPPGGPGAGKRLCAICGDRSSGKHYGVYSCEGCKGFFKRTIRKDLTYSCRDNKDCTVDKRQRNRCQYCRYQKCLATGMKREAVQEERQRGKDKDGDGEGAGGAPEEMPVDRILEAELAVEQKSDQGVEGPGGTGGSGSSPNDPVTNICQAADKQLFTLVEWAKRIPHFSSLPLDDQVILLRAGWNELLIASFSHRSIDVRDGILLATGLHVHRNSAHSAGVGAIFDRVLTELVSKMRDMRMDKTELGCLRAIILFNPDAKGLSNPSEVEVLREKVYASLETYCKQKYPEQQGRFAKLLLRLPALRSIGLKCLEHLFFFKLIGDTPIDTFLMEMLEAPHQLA
Retinoic acid receptor RXR-alpha (Homo sapiens), sequence (P19793 whole entry, looked up, the tested form may be a part): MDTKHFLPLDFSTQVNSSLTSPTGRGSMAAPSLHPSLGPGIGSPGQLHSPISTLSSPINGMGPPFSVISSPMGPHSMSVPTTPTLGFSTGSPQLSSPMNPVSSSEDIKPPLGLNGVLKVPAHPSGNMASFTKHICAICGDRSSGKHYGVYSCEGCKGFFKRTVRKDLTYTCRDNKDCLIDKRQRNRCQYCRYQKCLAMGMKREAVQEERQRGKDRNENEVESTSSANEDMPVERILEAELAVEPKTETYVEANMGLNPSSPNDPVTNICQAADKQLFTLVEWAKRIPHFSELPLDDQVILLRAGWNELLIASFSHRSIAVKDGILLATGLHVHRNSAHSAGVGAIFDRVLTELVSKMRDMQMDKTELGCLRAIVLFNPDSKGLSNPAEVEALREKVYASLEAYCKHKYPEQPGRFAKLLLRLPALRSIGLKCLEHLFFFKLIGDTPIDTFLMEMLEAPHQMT

The first assay deals with human RAR-related Orphan Receptor gamma (RORg), RORC (gene 6097) (UniProt P51449). Description: ATG_RORg_TRANS: Attagene TRANS-FACTORIAL HepG2 Assay for human RAR-related Orphan Receptor gamma (RORg) (AID 2283011). The method, boiled down:
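Readout: reporter transcript induction (RT-PCR, fluorescent primer extension, capillary electrophoresis) after 24 h compound exposure of transiently transfected HepG2 cells carrying a RORg-Gal4 chimera and GAL4-UAS reporters; DMSO served as baseline, with increasing signal fitted.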
Take `CC(=O)/C=C/C1C(C)=CCCC1(C)C` (stereo unspecified): the call was inactive.

For the compound `N=C1C=CC(=C(c2ccc(N)cc2)c2ccc(N)cc2)C=C1`, the compound was classed as inactive. Still for that read-out and setting: in the case of `C[Si](C)(C)N[Si](C)(C)C` it was “inactive”; in that of `C=C(C)C1CC=C(C)CC1` (stereo unspecified), “inactive”; in that of `C=CCCCCCCCCOC(C)=O`, “inactive”. The same measure, in the same setting: in the case of `CC(=O)OC(C)c1ccccc1` (stereo unspecified) it was “inactive”; in that of `CN1CCN(C)CC1`, “inactive”.

Regarding `Nc1ncnc2nc[nH]c12`, the compound was classed as inactive.

The target of the next assay is Retinoic acid receptor RXR-alpha (Homo sapiens) (UniProt P19793). Description: ATG_RXRa_TRANS: Attagene TRANS-FACTORIAL HepG2 Assay for human Retinoid X Receptor alpha (RXRa) (AID 2283012). The method, boiled down:
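Measures exogenous chimeric NR-GAL4 activity in transfected HepG2 liver cells after 24 h of dosing. Induced reporter mRNA was detected by RT-PCR with capillary electrophoresis, and gain of signal was analysed against DMSO.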
For the compound `COCC(=O)O`, the compound was called inactive. As to `CCCCOCC(C)O` (stereo unspecified), the outcome was inactive. On the same count and under the same terms, then `CC1(C)[C@@H]2CC[C@@]1(C)C(=O)C2`, with “inactive”. The same measure, in the same setting: then `CC(=O)/C=C/C1C(C)=CCCC1(C)C` (stereo unspecified), with “inactive”; and `CCCCC(C=O)CC` (stereo unspecified), with “inactive”; and `N=C1C=CC(=C(c2ccc(N)cc2)c2ccc(N)cc2)C=C1`, with “inactive”. The same measure, in the same setting: in the case of `O=C1c2ccccc2C(=O)c2cc(S(=O)(=O)O)ccc21` it was “inactive”; in that of `CCCCCC(=O)OCC`, “inactive”. With `C=C[Si](OCCOC)(OCCOC)OCCOC`, the result was inactive. Still for that read-out and setting: in the case of `Cc1c(Cl)cccc1Cl` it was “inactive”. The same measure, in the same setting: then `C=CCCCCCCCCOC(C)=O`, with “inactive”; and `C=C1C[C@H]2[C@@H]3C=C(C)C4=CC(=O)CC[C@]4(C)[C@H]3CC[C@]2(C)[C@@]1(OC(C)=O)C(C)=O`, with “inactive”; and `CCCC(CC)c1ccccc1` (stereo unspecified), with “inactive”. The same measure, in the same setting: in the case of `CCCCCCCC(=O)OCC` it was “inactive”; in that of `CC(C)(C)N`, “inactive”; in that of `CC(=O)OC(C)c1ccccc1` (stereo unspecified), “inactive”. Consider `CN1CCN(C)CC1`, for which the outcome was inactive. The same measure, in the same setting: then `Cn1ccnc1`, with “inactive”; and `C=CC(=O)OCCCCCCCCCC`, with “inactive”. Still for that read-out and setting: then `Nc1ncnc2nc[nH]c12`, with “inactive”. For the compound `CCN1CCCC1=O`, the compound was classed as inactive.

For a further assay, the target named is human Retinoid X Receptor beta (RXRb), RXRB (gene 6257) (UniProt P28702). The assay is described as follows: ATG_RXRb_TRANS: Attagene TRANS-FACTORIAL HepG2 Assay for human Retinoid X Receptor beta (RXRb) (AID 2283013). The method, boiled down:
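Chimeric receptor-Gal4 activity was assessed in transiently transfected human HepG2 cells after 24 h exposure. Transcripts from GAL4-UAS reporters were quantified by fluorescent RT-PCR and capillary electrophoresis, with DMSO as negative control and baseline.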
For the compound `CCCCOCC(C)O` (stereo unspecified), the compound was called inactive. As a reminder, the AC50 is the concentration giving half of the maximal activity seen. For `CC(=O)/C=C/C1C(C)=CCCC1(C)C` (stereo unspecified), the half-maximal activity concentration (AC50) was 31.3 µM (active). In the case of `CCCCC(C=O)CC` (stereo unspecified), the outcome was inactive. Turning to `O=C1c2ccccc2C(=O)c2cc(S(=O)(=O)O)ccc21`, the compound was classed as inactive. On to `C[Si](C)(C)N[Si](C)(C)C`, for which the compound was classed as inactive. On the same count and under the same terms, then `CCCCCC(=O)OCC`, with “inactive”; and `C=C(C)C1CC=C(C)CC1` (stereo unspecified), with “inactive”. Same read-out and setting: in the case of `C=CCCCCCCCCOC(C)=O` it was “inactive”; in that of `CC(=O)CC(=O)Nc1ccccc1C`, “inactive”.

In the case of `CCOc1ccc(NC(N)=O)cc1`, the compound was called inactive.

Turning to `CCCC(CC)c1ccccc1` (stereo unspecified), the AC50 was 66.4 µM (active). Consider `CCCCCCCC(=O)OCC`, for which the compound was called inactive. The same measure, in the same setting: then `CC(C)(C)N`, with “inactive”; and `CCCCCCO`, with “inactive”; and `C=C(C)[C@@H]1CC=C(C)CC1`, with “inactive”.

As to `Cn1ccnc1`, the outcome was inactive.

In the case of `CC1=CCC(C(C)C)C=C1` (stereo unspecified), the outcome was inactive.

For `O=C(Oc1ccccc1)c1ccccc1O`, the call was inactive. As for `C=CC(=O)OCCCCCCCCCC`, the result was inactive. The same measure, in the same setting: in the case of `CCc1cccc(CC)c1` it was “inactive”. Same read-out and setting: then `CC(C)(c1ccccc1)c1ccc(Nc2ccc(C(C)(C)c3ccccc3)cc2)cc1`, with “inactive”; and `O=C1CCCN1C1CCCCC1`, with “inactive”.
